# Data as given in PubChem BioAssay (EPA / NIEHS).
# “And” between values parts separate entries of the source, which are not always exact repeats. Equal values may be shown once. Some structures have more than one record in an assay (separate samples or runs), and their calls can disagree. The source made the active and inactive calls. The calls were made as follows: active = hit-call score of the fitted dose curve at least 0.9, where 1 is the maximum; inactive = score below 0.9.
# What was measured:
# [1] = read-out: Tissue plasminogen activator (tPA), PLAT (gene 5327); experiment: BSK_BE3C_tPA: BioMAP Diversity Plus: BE3C Assay for Tissue plasminogen activator (tPA) Biomarker Activity (AID 2283041); conditions: primary human bronchial epithelial cells; actives raise or lower the signal;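 also: tPA level quantified by ELISA one day after compound addition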
# Method in brief: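 Human primary bronchial epithelial cells were dosed with chemical and tPA biomarker levels measured by ELISA 24 hours later. Activity was fitted bidirectionally against DMSO as negative control and baseline.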
# [2] = read-out: Interleukin-8 (IL8), CXCL8 (gene 3576); experiment: BSK_CASM3C_IL8: BioMAP Diversity Plus: CASM3C Assay for Interleukin-8 (IL8) Biomarker Activity (AID 2283042); conditions: primary human coronary artery smooth muscle cells; actives raise or lower the signal;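 also: IL-8 protein level quantified by ELISA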
# [3] = read-out: Human Leukocyte Antigen - DR isotype (HLADR), HLA-DRA (gene 3122); experiment: BSK_CASM3C_HLADR: BioMAP Diversity Plus: CASM3C Assay for Human Leukocyte Antigen - DR isotype (HLADR) Biomarker Activity (AID 2283043); conditions: primary human coronary artery smooth muscle cells; actives raise or lower the signal;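 also: cell-surface HLA-DR protein level quantified by ELISA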
# [4] = read-out: Macrophage colony-stimulating factor (MCSF), CSF1 (gene 1435); experiment: BSK_CASM3C_MCSF: BioMAP Diversity Plus: CASM3C Assay for Macrophage colony-stimulating factor (MCSF) Biomarker Activity (AID 2283044); conditions: primary human coronary artery smooth muscle cells; actives raise or lower the signal;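 also: M-CSF protein amount quantified by ELISA after 24 h exposure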
# [5] = read-out: Low-density lipoprotein receptor (LDLR), LDLR (gene 3949); experiment: BSK_CASM3C_LDLR: BioMAP Diversity Plus: CASM3C Assay for Low-density lipoprotein receptor (LDLR) Biomarker Activity (AID 2283045); conditions: primary human coronary artery smooth muscle cells; actives raise or lower the signal;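 also: LDLR protein level on the cell surface quantified by ELISA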
# [6] = read-out: Monocyte Chemoattractant Protein-1 (MCP1), CCL2 (gene 6347); experiment: BSK_CASM3C_MCP1: BioMAP Diversity Plus: CASM3C Assay for Monocyte Chemoattractant Protein-1 (MCP1) Biomarker Activity (AID 2283046); conditions: primary human coronary artery smooth muscle cells; actives raise or lower the signal;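 also: MCP-1 level quantified by ELISA 24 h after dosing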
# [7] = BSK_CASM3C_Proliferation: Cell Proliferation Assessment in the BioMAP Diversity Plus: CASM3C Assay (AID 2283047); conditions: primary human coronary artery smooth muscle cells;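 also: sulforhodamine B total protein stain as relative cell number at 560 nm; sub-confluent cells exposed 48 h before staining; fitted both ways against DMSO so gain or loss of cell number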
# [8] = read-out: Monokine induced gamma interferon (MIG), CXCL9 (gene 4283); experiment: BSK_CASM3C_MIG: BioMAP Diversity Plus: CASM3C Assay for Monokine induced gamma interferon (MIG) Biomarker Activity (AID 2283048); conditions: primary human coronary artery smooth muscle cells; actives raise or lower the signal;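 also: MIG protein level measured by ELISA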
# [9] = read-out: serum amyloid A (SAA), SAA1 (gene 6288); experiment: BSK_CASM3C_SAA: BioMAP Diversity Plus: CASM3C Assay for serum amyloid A (SAA) Biomarker Activity (AID 2283049); conditions: primary human coronary artery smooth muscle cells; actives raise or lower the signal;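 also: SAA protein level quantified by ELISA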
# [10] = BSK_CASM3C_SRB: Viability Assessment in the BioMAP Diversity Plus: CASM3C Assay (AID 2283050); conditions: primary human coronary artery smooth muscle cells;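 also: total protein by SRB staining as cytotoxicity measure in parallel cultures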
# [11] = read-out: Thrombomodulin, THBD (gene 7056); experiment: BSK_CASM3C_Thrombomodulin: BioMAP Diversity Plus: CASM3C Assay for Thrombomodulin Biomarker Activity (AID 2283051); conditions: primary human coronary artery smooth muscle cells; actives raise or lower the signal;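 also: thrombomodulin protein level measured by ELISA 24 h after dosing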
# [12] = read-out: Tissue Factor, F3 (gene 2152); experiment: BSK_CASM3C_TissueFactor: BioMAP Diversity Plus: CASM3C Assay for Tissue Factor Biomarker Activity (AID 2283052); conditions: primary human coronary artery smooth muscle cells; actives raise or lower the signal;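 also: cell surface tissue factor protein level read by ELISA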
# [13] = read-out: Interferon-gamma inducible Protein 10 (IP10), CXCL10 (gene 3627); experiment: BSK_hDFCGF_IP10: BioMAP Diversity Plus: hDFCGF Assay for Interferon-gamma inducible Protein 10 (IP10) Biomarker Activity (AID 2283053); conditions: primary human foreskin fibroblasts; actives raise or lower the signal
# Method in brief: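 Human foreskin fibroblast primary cells (hDFCGF system) were dosed with chemical and assayed at 24 h; IP-10 measured by ELISA. Activity fitted bidirectionally relative to DMSO negative control as baseline.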
# [14] = read-out: Urokinase-type plasminogen activator receptor (uPAR), PLAUR (gene 5329); experiment: BSK_CASM3C_uPAR: BioMAP Diversity Plus: CASM3C Assay for Urokinase-type plasminogen activator receptor (uPAR) Biomarker Activity (AID 2283054); conditions: primary human coronary artery smooth muscle cells; actives raise or lower the signal;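 also: cell-surface uPAR protein level quantified by ELISA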
# [15] = read-out: Vascular cell adhesion molecule 1 (VCAM1), VCAM1 (gene 7412); experiment: BSK_CASM3C_VCAM1: BioMAP Diversity Plus: CASM3C Assay for Vascular cell adhesion molecule 1 (VCAM1) Biomarker Activity (AID 2283055); conditions: primary human coronary artery smooth muscle cells; actives raise or lower the signal;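 also: VCAM-1 protein level quantified by ELISA on the cells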
# [16] = read-out: Collagen III, COL3A1 (gene 1281); experiment: BSK_hDFCGF_CollagenIII: BioMAP Diversity Plus: hDFCGF Assay for Collagen III Biomarker Activity (AID 2283056); conditions: primary human foreskin fibroblasts; actives raise or lower the signal
# Method in brief: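 hDFCGF primary human dermal fibroblasts; 24 h chemical exposure; collagen III by ELISA; bidirectional curve fit vs DMSO baseline (gain or loss of signal).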
# [17] = read-out: Epidermal growth factor receptor (EGFR), EGFR (gene 1956); experiment: BSK_hDFCGF_EGFR: BioMAP Diversity Plus: hDFCGF Assay for Epidermal growth factor receptor (EGFR) Biomarker Activity (AID 2283057); conditions: primary human foreskin fibroblasts; actives raise or lower the signal
# Method in brief: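 Primary human foreskin fibroblasts were exposed to compound for 24 h, after which cell-surface EGFR was quantified by ELISA. Activity was fitted bidirectionally against the DMSO negative control as baseline.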
# [18] = read-out: Interleukin-8 (IL8), CXCL8 (gene 3576); experiment: BSK_hDFCGF_IL8: BioMAP Diversity Plus: hDFCGF Assay for Interleukin-8 (IL8) Biomarker Activity (AID 2283058); conditions: primary human foreskin fibroblasts; actives raise or lower the signal
# Method in brief: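 ELISA read-out of IL-8 from primary human foreskin fibroblast cultures taken 24 h after dosing; values are bidirectional fits relative to DMSO vehicle.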
# [19] = BSK_hDFCGF_Proliferation: Cell Proliferation Assessment in the BioMAP Diversity Plus: hDFCGF Assay (AID 2283059); conditions: primary human foreskin fibroblasts;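 also: curves fitted for both rise and fall of signal versus DMSO baseline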
# Method in brief: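 This proliferation readout used SRB total-protein staining of human foreskin fibroblasts […], normalized to DMSO with bidirectional curve fitting.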
# [20] = read-out: Macrophage colony-stimulating factor (MCSF), CSF1 (gene 1435); experiment: BSK_hDFCGF_MCSF: BioMAP Diversity Plus: hDFCGF Assay for Macrophage colony-stimulating factor (MCSF) Biomarker Activity (AID 2283060); conditions: primary human foreskin fibroblasts; actives raise or lower the signal
# Method in brief: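 ELISA read-out of M-CSF in human dermal foreskin fibroblast cultures, 24 h after chemical dosing; gain or loss of signal fitted bidirectionally relative to DMSO baseline.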
smiles,measurement,setting,value
Nc1cc([N+](=O)[O-])ccc1O,outcome,[1],inactive
same,outcome,[2],inactive
same,AC50,[3],11.8 µM (active)
same,outcome,[3],inactive
same,outcome,[4],inactive
same,outcome,[5],inactive
same,outcome,[6],inactive
same,outcome,[7],inactive
same,outcome,[8],inactive
same,outcome,[9],inactive
same,outcome,[10],inactive
same,AC50,[11],20 µM (active)
same,outcome,[11],inactive
same,outcome,[12],inactive
same,outcome,[13],inactive
same,outcome,[14],inactive
same,outcome,[15],inactive
same,outcome,[16],inactive
same,outcome,[17],inactive
same,outcome,[18],inactive
same,AC50,[19],20 µM (active) and 10.8 µM (active)
same,outcome,[20],inactive
Cc1cc(C2(c3cc(C)c(O)cc3C)OS(=O)(=O)c3ccccc32)c(C)cc1O,outcome,[1],inactive
same,outcome,[2],inactive
same,outcome,[3],inactive
same,outcome,[4],inactive
same,outcome,[5],inactive
same,outcome,[6],inactive
same,outcome,[7],inactive
same,outcome,[8],inactive
same,outcome,[9],inactive
same,outcome,[10],inactive
same,outcome,[11],inactive
same,outcome,[12],inactive
same,outcome,[13],inactive
same,outcome,[14],inactive
same,outcome,[15],inactive
same,outcome,[16],inactive
same,outcome,[17],inactive
same,outcome,[18],inactive
same,outcome,[19],inactive
same,outcome,[20],inactive
Cc1ccc(Nc2ccc(O)c3c2C(=O)c2ccccc2C3=O)cc1,outcome,[1],inactive
same,outcome,[2],inactive
same,outcome,[3],inactive
same,outcome,[4],inactive
same,outcome,[5],inactive
same,outcome,[6],inactive
same,outcome,[7],inactive
same,outcome,[8],inactive
same,outcome,[9],inactive
same,outcome,[10],inactive
same,outcome,[11],inactive
same,outcome,[12],inactive
same,outcome,[13],inactive
same,outcome,[14],inactive
same,outcome,[15],inactive
same,outcome,[16],inactive
same,outcome,[17],inactive
same,outcome,[18],inactive
same,AC50,[19],2.4 µM (active)
same,outcome,[20],inactive
O=P(c1ccccc1)(c1ccccc1)c1ccccc1,outcome,[1],inactive
same,outcome,[2],inactive
same,outcome,[3],inactive
same,outcome,[4],inactive
same,outcome,[5],inactive
same,outcome,[6],inactive
same,outcome,[7],inactive
same,outcome,[8],inactive
same,outcome,[9],inactive
same,outcome,[10],inactive
same,outcome,[11],inactive
same,outcome,[12],inactive
same,outcome,[13],inactive
same,outcome,[14],inactive
same,outcome,[15],inactive
same,outcome,[16],inactive
same,outcome,[17],inactive
same,outcome,[18],inactive
same,outcome,[19],inactive
same,outcome,[20],inactive
CC(=O)Nc1ccccc1O,outcome,[1],inactive
same,outcome,[2],inactive
same,outcome,[3],inactive
same,outcome,[4],inactive
same,outcome,[5],inactive
same,outcome,[6],inactive
same,outcome,[7],inactive
same,outcome,[8],inactive
same,outcome,[9],inactive
same,outcome,[10],inactive
same,outcome,[11],inactive
same,outcome,[12],inactive
same,outcome,[13],inactive
same,AC50,[14],124 nM (active)
same,outcome,[15],inactive
same,outcome,[16],inactive
same,outcome,[17],inactive
same,outcome,[18],inactive
same,outcome,[19],inactive
same,outcome,[20],inactive
CC[Si](OC(C)=O)(OC(C)=O)OC(C)=O,outcome,[1],inactive
same,outcome,[2],inactive
same,outcome,[3],inactive
same,outcome,[4],inactive
same,outcome,[5],inactive
same,outcome,[6],inactive
same,outcome,[7],inactive
same,outcome,[8],inactive
same,outcome,[9],inactive
same,outcome,[10],inactive
same,outcome,[11],inactive
same,outcome,[12],inactive
same,outcome,[13],inactive
same,outcome,[14],inactive
same,outcome,[15],inactive
same,AC50,[16],5.47 µM (active)
same,outcome,[16],inactive
same,outcome,[17],inactive
same,outcome,[18],inactive
same,AC50,[19],16.1 µM (active)
same,outcome,[19],inactive
same,outcome,[20],inactive
